# Assay results from PMC5540273 (PLoS ONE, 2017).
# Experiments:
# Details in all cases: concentration: 1 μM, replicates: in singlicate; n = 1
# HASPIN = test system: T1, HASPIN
# T1 construct: gene GSG2
# HCK = test system: HCK
# HIPK1 = test system: HIPK1
# HIPK2 = test system: HIPK2
# HIPK3 = test system: HIPK3
# HIPK4 = test system: HIPK4
# HPK1 = test system: HPK1
# HUNK = test system: HUNK
# ICK = test system: ICK
# IGF1R = test system: IGF1R
# IKK-alpha = test system: T2, IKK-alpha
# T2 construct: gene CHUK
# IKK-beta = test system: T3, IKK-beta
# T3 construct: gene IKBKB
# IKK-epsilon = test system: T4, IKK-epsilon
# T4 construct: gene IKBKE
# INSRR = test system: INSRR
# INSR = test system: INSR
# IRAK1 = test system: IRAK1
# IRAK3 = test system: IRAK3
# IRAK4 = test system: IRAK4
# ITK = test system: ITK
# [1] = test system: JAK1(JH1domain-catalytic)
# 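Also: KINOMEscan kinase panel screen.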
SMILES,%Inh (HASPIN),%Inh (HCK),%Inh (HIPK1),%Inh (HIPK2),%Inh (HIPK3),%Inh (HIPK4),%Inh (HPK1),%Inh (HUNK),%Inh (ICK),%Inh (IGF1R),%Inh (IKK-alpha),%Inh (IKK-beta),%Inh (IKK-epsilon),%Inh (INSRR),%Inh (INSR),%Inh (IRAK1),%Inh (IRAK3),%Inh (IRAK4),%Inh (ITK),%Inh [1]
Cc1cccc(NC(=O)Nc2ccc(Oc3ncnc4ccn(C)c34)cc2)c1,0%,25%,24%,0%,0%,52%,31%,4%,0%,0%,27%,8%,0%,0%,0%,0%,0%,0%,0%,0%
CN(C)S(=O)(=O)c1cc(-c2ccc3nccc(-c4cccc(S(N)(=O)=O)c4)c3c2)cnc1N [GSK1669921],71%,0%,49%,36%,44%,48%,41%,0%,44%,0%,0%,0%,0%,24%,42%,0%,29%,9%,16%,12%
CC(C)c1nc(-c2cccc(NS(=O)(=O)c3c(F)cccc3F)c2F)c(-c2ccnc(Nc3ccc(N4CCOCC4)nc3)n2)s1 [GSK2008607],0%,99.5%,91.1%,92.3%,94.5%,94.7%,88%,0%,77%,8%,0%,4%,85%,4%,4%,17%,16%,10%,97.4%,1%
Cn1cc(-c2ccc3c(c2)CCN3C(=O)Cc2cccc(Cl)c2)c2c(N)ncnc21 [GSK2606590],2%,0%,13%,0%,13%,0%,47%,4%,0%,0%,22%,57%,78%,16%,9%,0%,22%,0%,19%,18%
Cl.Cl.NCC(NC(=O)c1cc(-c2ccccc2)c(-c2ccnc3[nH]ccc23)s1)c1ccccc1 (stereo not drawn) [GSK1321561],90.3%,0%,18%,28%,47%,50%,68%,11%,3%,0%,1%,3%,0%,0%,12%,40%,15%,0%,11%,29%
Cc1ccc(C(=O)Nc2ccc(Nc3ccnc4cc(-c5nccs5)ccc34)cc2O)cc1.Cl [GW494702],82%,93.4%,0%,37%,1%,0%,1%,30%,28%,0%,20%,7%,0%,1%,100%,22%,2%,5%,0%,0%
CCc1ccc(-c2ccc3c(c2)-c2c(cnn2C)S(=O)(=O)N3C)cc1,0%,0%,0%,0%,11%,8%,17%,0%,4%,4%,0%,7%,0%,7%,0%,0%,11%,0%,2%,0%
Cn1cc(-c2[nH]c3cc(NC(=O)[C@H](N)C4CCCCC4)cc4c3c2C=NNC4=O)cn1,52%,96.9%,88%,80%,80%,89%,65%,0%,0%,0%,15%,10%,73%,4%,0%,77%,20%,93.3%,34%,61%
CNC(=O)c1ccccc1Nc1nc(Nc2ccc(N3CCOCC3)cc2)ncc1Cl.Cl [GSK1576028],80%,99.6%,99.4%,99.3%,99%,99.3%,98.8%,0%,57%,96.6%,85%,78%,74%,98.6%,95.5%,100%,99.7%,99.6%,99.9%,97.6%
